# Screening results (PubChem)
# In the library only some 4.1% were active in any assay of this set; here they are far more common.
# rCAG binder-1 – binds r(CAG) RNA repeats; actives 1.3% (n = 370,000); inhibition, % at 3 µM; r(CAG) RNA repeat, TO-PRO-1 dye displacement fluorescence;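 active means inhibition above the plate cutoff, the mean of all test compounds on that plate plus 3 SD, cut at about 35% in these data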;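 further: 0% = DMSO alone and 100% = 100 µM mitoxantrone as full dye displacement; higher means more dye released from RNA so lower well fluorescence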
# PRMT1 inh – PRMT1 (human) inhibition, primary screen. Q99873. recombinant PRMT1, activity-based probe fluorescence polarization. inhibition, % at 2.79 µM. actives 1.3% (n = 370,000);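 active means inhibition above about 21% made by adding two undisclosed values, limit read from the data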
# UHRF1 binding – UHRF1 methyl-DNA binding inhibition | actives 0.75% (n = 370,000) | UHRF1 binding to methylated oligo, TR-FRET | inhibition, % at 4.4 µM; in the data active means inhibition above about 21%;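 further: UHRF1 SRA domain binding a hemimethylated CpG hairpin DNA probe; 0% = median of test compound wells and 100% = reference inhibitor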
# LEDGF integ inh – blocks HIV-1 LEDGF/p75-dependent DNA integration; AID 743269; actives 0.64% (n = 370,000); TR-FRET IN-LEDGF/p75 DNA integration, Eu/Cy5; inhibition, % at 3.7 µM;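 active means inhibition above the screen-wide mean plus 3 SD, cut at about 13% in these data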;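 further: signal is the Cy5 over europium emission ratio at 671 and 618 nm; 0% = plate median of compound wells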
# ABHD5-PLIN5 inh – inhibitors of human ABHD5-perilipin-5 interaction. actives 0.78% (n = 360,000). Split G. princeps luciferase complementation, luminescence, 4 h. inhibition, % at 4 µM;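 active means inhibition above the mean inhibition across every tested compound plus 3 SD, cut at about 22% in these data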;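 further: 0% = DMSO only wells and the 100% control is not disclosed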
# MBD2 inh – blocks human MBD2 binding to methylated DNA; AID 686964; actives 0.31% (n = 370,000); TR-FRET, MBD2 binding to methylated oligonucleotide; inhibition, % at 4.4 µM; Q9UBB5; in the data active means inhibition above about 13%
# Target sequence (Q9UBB5 whole entry, looked up): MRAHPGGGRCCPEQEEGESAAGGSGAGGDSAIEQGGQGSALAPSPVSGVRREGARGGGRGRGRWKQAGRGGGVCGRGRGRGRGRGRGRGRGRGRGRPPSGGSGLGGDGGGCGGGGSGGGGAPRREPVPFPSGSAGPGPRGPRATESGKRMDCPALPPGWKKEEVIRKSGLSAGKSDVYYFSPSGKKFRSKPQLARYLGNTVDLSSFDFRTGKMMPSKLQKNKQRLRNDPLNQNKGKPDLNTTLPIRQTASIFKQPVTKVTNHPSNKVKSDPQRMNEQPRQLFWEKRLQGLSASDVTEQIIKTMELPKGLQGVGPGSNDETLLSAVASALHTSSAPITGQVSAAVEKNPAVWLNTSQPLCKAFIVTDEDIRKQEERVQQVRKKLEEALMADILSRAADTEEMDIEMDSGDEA
# rCAG bind conf – r(CAG) RNA repeat binding, confirmation. shares compounds with rCAG binder-1. TO-PRO-1 dye displacement fluorescence. inhibition, % at 3 µM. actives 70% (n = 4,300);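 active means inhibition above a per-plate cutoff, the mean inhibition of sample wells plus 3 SD, cut at about 35% in these data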;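 further: loss of TO-PRO-1 fluorescence as compound displaces dye from 1x1 AA loop RNA; 0% = DMSO only wells and 100% = 100 µM mitoxantrone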
# DNA CAG counter – disrupts DNA CAG TO-PRO-1 complex, flagging rCAG hits; shares compounds with rCAG binder-1; d(CAG) DNA oligo TO-PRO-1 dye displacement, fluorescence; inhibition, % at 3 µM; actives 94% (n = 4,300);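 active means inhibition above its plate's cutoff, the mean test-well inhibition plus 3 SD, cut at about 4.8% in these data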;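 further: 0% = DNA dye mix with DMSO and 100% = 100 µM mitoxantrone; hits displace the dye from DNA and so lower well fluorescence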
# DNA CAG DR – counter-screen for rCAG binders: inhibitors of DNA CAG TO-PRO-1 complex | shares compounds with rCAG binder-1 | DNA CAG/GTC duplex TO-PRO-1 dye displacement fluorescence | IC50, µM | actives 20% (n = 250) | AID 686960; in the data active means IC50 below about 10 µM
# dCAG DNA bind – inhibits DNA CAG/GTC TO-PRO-1 complex, rCAG binder counter-screen; actives 80% (n = 30); d(CAG) DNA duplex TO-PRO-1 dye displacement, fluorescence; IC50, µM; shares compounds with rCAG binder-1
# rCAG binder-2 – molecules binding r(CAG) RNA repeats, late stage dose response; shares compounds with rCAG binder-1; r(CAG) RNA TO-PRO-1 dye displacement, fluorescence; IC50, µM; actives 100% (n = 30); AID 720651
# * = called active by the depositor; i = inactive; / = no result given. Unless noted, how the calls were made is not given here.
SMILES,rCAG binder-1,PRMT1 inh,UHRF1 binding,LEDGF integ inh,ABHD5-PLIN5 inh,MBD2 inh,rCAG bind conf,DNA CAG counter,others
N#C/C(=C\c1ccc(C#N)cc1)C(=O)N1CCCC1,/,/,/,/,3,/,/,/,
Cc1ccc(Nc2ccc(C(N)=O)cc2[N+](=O)[O-])cc1C,2,2,-10,0,6,-7,/,/,
O=C(O)c1cccc(CSc2nc(-c3ccc(Cl)cc3)cc(C(F)(F)F)n2)c1,68*,-1,-1,-1,-9,-4,71*,33*,DNA CAG DR=i
CCc1nnc(NS(=O)(=O)c2ccc(NC(=O)c3ccc(C#N)cc3)cc2)s1,36*,0,0,2,8,2,21,4,
O=C(CCc1ccccc1-c1ccccc1CCNC(=O)COCc1ccccc1)NCc1ccccc1,1,0,0,-3,/,3,/,/,
CCC(C)[C@H](Nc1nc(-c2ccccc2)nc2c1oc1ccccc12)C(=O)O (some centres not stated),74*,2,2,5,-13,-3,70*,32*,DNA CAG DR=i
O=C(O)CCCCCn1c(O)c(C=C2N=c3ccccc3=N2)sc1=S,83*,16,-4,0,2,-8,65*,29*,DNA CAG DR=i;dCAG DNA bind=2.4*;rCAG binder-2=0.98*
O=C(c1ccccc1)c1cccs1,-1,2,-1,-1,2,6,/,/,
COc1cccc(CC2(CO)CCCN(Cc3ccccc3Cl)C2)c1 (configuration not stated),-7,-4,-1,3,1,-4,/,/,
CC(C)(C)C(=O)OC12CCCN(C1)/C(=C/c1ccccc1)C2 (configuration not stated),3,0,3,-2,/,-2,/,/,
O=C(O)CCN1C(=O)/C(=C\c2cccc(OCC(=O)Nc3ccc(Cl)cc3)c2)SC1=S,71*,6,-8,8,-4,-4,82*,43*,
CC[n+]1c(/C=C/Nc2ccccc2)sc2ccccc21,4,18,-2,0,3,4,/,/,
CC(=O)c1cc(-c2ccc3nonc3c2)c(=O)n2c1CCC2,0,-2,1,-3,/,-3,/,/,
Cc1sc(NC(=O)C2CC=CCC2C(=O)O)c(C(=O)OC(C)C)c1C (configuration not stated),41*,2,4,-4,-1,0,33,5.8*,
O=C(Nc1cc(C(F)(F)F)ccc1N1CCOCC1)c1cnccn1,-1,-2,0,2,0,0,/,/,
C/C(=N\Nc1ccc(Cl)c(C(=O)O)c1)c1ccc(Br)s1,43*,6,0,-3,1,4,48*,13*,
O=C(O)c1ccc2c(c1)C(=O)N(CCCCCCCN1C(=O)c3ccc(C(=O)O)cc3C1=O)C2=O,37*,0,0,-2,4,-4,23,4,
CC1=Nc2ccccc2/C1=C\c1nc(-c2ccc(C(F)(F)F)cc2)oc1O,13,-4,0,1,2,-7,/,/,
CC1(C(=O)NS(=O)(=O)c2ccc(Cl)cc2)CCN1C(=O)c1ccccc1CCc1ccccc1 (configuration not stated),45*,-1,1,-7,12,-3,58*,20*,
Cc1ccc(NC(=O)/C(=C\C=C\c2ccccc2)NC(=O)c2ccccc2)cc1,12,-5,-3,-2,2,1,/,/,
Cc1c(OC(C(=O)O)c2ccccc2)ccc2c1oc(=O)c1ccccc12 (configuration not stated),36*,6,4,-2,2,3,48*,14*,
CC[C@@H](CCC(=O)N(c1ccccc1)c1ccccc1)c1ccc(C)cc1,-1,-3,1,-3,/,1,/,/,
O=C(Nc1ccccc1C(=O)Nc1nnc(C(F)(F)F)s1)c1ccccc1Cl,65*,-5,-1,2,0,4,71*,30*,
Cc1ccccc1C(=O)Nc1cccc(C(=O)N/N=C/c2cc(Cl)cc([N+](=O)[O-])c2O)c1,87*,2,-9,-10,4,-7,73*,36*,
CN1C(=O)/C(=C/c2ccc(C(=O)Nc3ccc(O)cc3C(=O)O)cc2)SC1=S,55*,3,-1,1,3,-1,94*,82*,
SMILES,rCAG binder-1,PRMT1 inh,UHRF1 binding,LEDGF integ inh,ABHD5-PLIN5 inh,MBD2 inh,rCAG bind conf,DNA CAG counter,others
O=C1S/C(=C\c2ccc(O)c([N+](=O)[O-])c2)C(=O)N1c1ccccc1Cl,48*,2,-1,3,-16,-10,44*,11*,
N#Cc1ccc(OCCCN2CCC(C(O)(c3ccccc3)c3ccccc3)CC2)cc1,1,-1,2,-4,/,2,/,/,
CCC(Oc1ccccc1)C(=O)Nc1ccc(S(=O)(=O)Nc2cnc3ccccc3n2)cc1 (configuration not stated),58*,-1,-1,2,3,-5,46*,13*,
COc1ccc(NC(=O)C(OC(=O)CNC(=O)c2ccccc2)c2ccccc2)cc1F (configuration not stated),/,0,-2,-1,/,2,/,/,
CCCCCCCCN1C(=O)[C@@H](CC(=O)NCCCOC)C[C@@]2(C(=O)OC)C1=C[C@H](C(C)(C)C)O[C@@H]2C,4,2,-3,0,/,-2,/,/,
C=CCc1cc(/C=N/n2cnnc2)cc(OCC)c1O,2,3,1,0,-3,-2,/,/,
COc1ccc(C(=O)Nc2ccc(Cl)c(S(=O)(=O)Nc3ccccc3OC)c2)cc1,11,-1,-1,-3,5,6,/,/,
CC1(C(=O)NS(=O)(=O)c2ccc3ccccc3c2)CCN1C(=O)Cc1ccc(Cl)cc1Cl (configuration not stated),52*,1,3,1,-3,0,54*,18*,
NC(=O)c1sc(-c2ccsc2)cc1NS(=O)(=O)c1ccc(C(F)(F)F)cc1,56*,5,0,2,2,0,77*,30*,DNA CAG DR=7*;dCAG DNA bind=4.4*;rCAG binder-2=1.5*
COc1cc(/C=C2/C(=N)N3N=C(CC(=O)N4CCOCC4)SC3=NC2=O)ccc1OCc1ccc(F)cc1,36*,4,9,11,4,5,77*,35*,
